Source: PubChem BioAssay
An excerpt weighted towards active compounds, which were near 21% of everything screened.
Shiga toxin inh – A qHTS for Small Molecule Inhibitors of Shiga Toxin; Vero cells, Shiga toxin protein synthesis inhibition reporter; inhibition, % at 38.7 µM; hit rate 9.2% among 290,000; AID 2315, 2010; in the data active = inhibition mostly above about 28%, no sharp cut-off; inactive = mostly below about 43%
Pf growth 48h – Primary qHTS for delayed death inhibitors of the malarial parasite plastid, 48 hour incubation; hit rate 5.9% among 310,000; P. falciparum luciferase growth in erythrocytes, 48 h; Potency, µM (top dose mostly 28.7 µM), usual class: inhibitors; active = well fitted inhibition curve with a large enough effect; inconclusive = small, poorly fitted or top-dose-only effect, or another doubt; inactive = no such curve, though single readings can be large or run the other way
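Cell-based growth assay: transgenic P. falciparum expressing firefly luciferase, cultured in red cells within RPMI 1640 containing 0.5% w/v Albumax, 24 mM bicarbonate and gentamycin. A drop in luciferase activity indicates inhibition.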
NS1 inh – qHTS Assay for Inhibitors of Influenza NS1 Protein Function. Potency, µM (doses to about 46.1 µM). hit rate 0.4% among 270,000; note: actives are rising curves; nearly all actives have a fitted effect of over 50% in size
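S. cerevisiae expressing influenza A NS1, grown in glucose, washed, then diluted 1:100 into pH 6.0 -URA galactose medium with 23 nl compound. Growth recovery read as OD600; NS1-free strain serves as control.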
SARS PLpro yeast – qHTS of Yeast-based Assay for SARS-CoV PLP. hit rate 0.19% among 330,000. AID 485353, 2010. S. cerevisiae expressing SARS-CoV PLpro, growth rescue. Potency, µM (doses to about 32.9 µM), usual class: activators; note: nearly all actives have a fitted effect of over 55% in size
CHX counter – Cycloheximide Counterscreen for Small Molecule Inhibitors of Shiga Toxin | cell reporter, cycloheximide protein synthesis inhibition counterscreen | max response, % | hit rate 12% among 300,000; in the data active = max response mostly above about 13%, no sharp cut-off; inactive = mostly below about 14%; note: read at 38.3 µM for the half of the compounds with a filed dose
Pf growth 96h – Primary qHTS for delayed death inhibitors of the malarial parasite plastid, 96 hour incubation; P. falciparum luciferase reporter growth, 96 h; Potency, µM (top dose mostly 28.7 µM), most hits filed as inhibitors; hit rate 6.9% among 320,000; AID 504834, 2011; active = well fitted inhibition curve with a large enough effect; inconclusive = small, poorly fitted or top-dose-only effect, or another doubt; inactive = no such curve, though single readings can be large or run the other way
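Luminescence readout: decreased luciferase signal marks inhibited growth of reporter-expressing P. falciparum in infected red cells (2% hematocrit, 0.05% parasitemia final), exposed to compound two generations (96 h, 37 C, 5% CO2).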
Large screens that a line does not name were inactive. Unless noted, calls come from the whole dose curve.

CCc1nc(=O)c(-c2ccccc2)c(C)n1-c1ccccc1	none
COc1ccc(OC)c(S(=O)(=O)n2ccnc2)c1	none (no result: Shiga toxin inh, Pf growth 48h, SARS PLpro yeast, CHX counter, Pf growth 96h)
CC(=O)N(CCC1(C(C)C)CCOC(C)(C)C1)C(C)c1cccs1 (centres undefined)	Pf growth 48h inconclusive, Pf growth 96h inconclusive
O=C(Nc1ccc(Nc2ccccc2)cc1)c1ccc(Br)cc1	SARS PLpro yeast inconclusive
CC(C)NC(=O)c1[nH]nc2c1CCc1ccccc1-2	Shiga toxin inh 110, CHX counter 42
COc1cc(C(=O)Nc2ccc(-c3nc4cc(C)ccc4o3)c(O)c2)cc(OC)c1OC	Pf growth 48h inconclusive, Pf growth 96h inconclusive
CCC(=O)[C@@H](c1ccccc1)c1ccccn1	none (no result: Shiga toxin inh, Pf growth 48h, SARS PLpro yeast, CHX counter, Pf growth 96h)
O=S(=O)(c1ccc2oc(=S)[nH]c2c1)N1CCOCC1	Pf growth 48h inconclusive, Pf growth 96h 8.28µM (no result: Shiga toxin inh, NS1 inh, CHX counter)
COc1ccc(-c2cc(=O)oc3cc(OCC(C)=O)ccc23)cc1	none
O=C1CC(C(=O)N(c2ccccc2)C(C(=O)NC2CCCC2)c2ccncc2)CS1 (centres undefined)	none
Cc1ccc(N2CCN(CCC(=O)O)CC2)cc1	none (no result: Shiga toxin inh, Pf growth 48h, SARS PLpro yeast, CHX counter, Pf growth 96h)
O=C(N/N=C/c1cccs1)c1cccc(NC(=O)c2ccc(Cl)cc2)c1	CHX counter 29, Pf growth 96h inconclusive
O=C(Nc1ccc(Cl)cc1C(F)(F)F)C(Sc1nnc(-c2cccs2)o1)c1ccccc1 (centres undefined)	Shiga toxin inh 89, CHX counter 29, Pf growth 96h inconclusive
COc1ccc(C(=O)NCc2nc3ccccc3[nH]2)cc1OC	none
Cc1cc(C(=O)COc2ccccc2C#N)c(C)n1C1CC1	Pf growth 48h inconclusive, Pf growth 96h inconclusive (no result: Shiga toxin inh, NS1 inh, CHX counter)
CCCCCCOC(=O)c1ccc(OC(=O)c2cccnc2)cc1	Shiga toxin inh 58.1, CHX counter 32.2 (no result: Pf growth 48h)
CN1C(N)=NC(=O)/C1=C/c1ccc(OC(F)(F)F)cc1	Shiga toxin inh 41, CHX counter 33 (no result: NS1 inh)
Cc1ccc(OCc2ccc(Br)cc2)c([N+](=O)[O-])n1	Shiga toxin inh 83.8, CHX counter 56.1
COC(=O)CSc1nc2cc(C)cc(C)c2cc1C#N	none
O=C1C(Cl)=C(NCCCO)C(=O)c2ccccc21	Pf growth 48h inconclusive, CHX counter 13.8 (no result: Pf growth 96h)
Nc1ncncc1-c1ccc([N+](=O)[O-])cc1	none
C=CCOC(=O)C1=C(C)NC(SCC)=C(C#N)C1c1ccc(Cl)cc1 (centres undefined)	Pf growth 48h inconclusive, Pf growth 96h 10.4µM
C=CCNC(=O)/C(C#N)=C/c1c(N2CCN(c3ccc(OC)cc3)CC2)nc2c(C)cccn2c1=O	Pf growth 48h 13µM, Pf growth 96h inconclusive
O=C(Nc1cccc(S(=O)(=O)N2CCCCC2)c1)c1ccc2c(=O)n3c(nc2c1)CCCCC3	Pf growth 48h inconclusive, NS1 inh inconclusive, Pf growth 96h 13.1µM
CS(=O)(=O)N(CC(=O)NCc1ccc2c(c1)OCO2)Cc1ccccc1	Pf growth 96h inconclusive
CCCCCc1ccc(-c2cn(Cc3ccc([N+](=O)[O-])cc3)nn2)cc1	Pf growth 96h inconclusive
CC(C)OC(=O)c1cc(C(=O)c2cc(F)ccc2O)coc1=N	Pf growth 96h inconclusive (no result: Pf growth 48h)
O=C(COC(=O)[C@H](Cc1c[nH]c2ccccc12)NC(=O)c1cccs1)NCc1ccccc1	none
COc1cccc(C(=O)/C=C/c2ccc(N3CCCCC3)c([N+](=O)[O-])c2)c1	Shiga toxin inh 60, Pf growth 48h inconclusive, CHX counter 29
Cc1c(NCc2ccccc2O)c(=O)n(-c2ccccc2)n1C	none
Cc1cc(/C=C2\C(=O)NC(=S)N(C)C2=O)c(C)n1C1CCCCC1	CHX counter 12.8
O=C(CCOc1ccccc1)Nc1ccc(Cl)c(S(=O)(=O)N2CCOCC2)c1	Pf growth 48h inconclusive, Pf growth 96h inconclusive (no result: Shiga toxin inh, NS1 inh, CHX counter)
CNC(=O)c1cc2ncc(C(F)(F)F)cc2s1	CHX counter 18
CC1Cc2cc(/C(O)=C3/C(=O)C(=O)N(CCN4CCOCC4)C3c3ccc([N+](=O)[O-])cc3)ccc2O1 (centres undefined)	CHX counter 15, Pf growth 96h 9.3µM
CC(C)(C)c1ccc(Oc2cccc(C3CC(=O)C(C4NCCc5ccccc54)C(=O)C3n3cncn3)c2)cc1 (centres undefined)	Pf growth 48h 1.2µM
COC(=O)c1ccccc1NC(=O)Nc1cc(C)ccn1	Pf growth 96h inconclusive
Cc1ccc2oc(=O)c3cc(C(=O)N4CCN(C(=O)c5ccco5)CC4)sc3c2c1	Pf growth 96h inconclusive
CCOC(=O)CNc1c(-c2ccc(OC)cc2)nc2ccc(Cl)cn12	Shiga toxin inh 36, CHX counter 20, Pf growth 96h inconclusive
Cc1cc(Oc2ccccc2)nc(NCc2ccccc2)n1	none
COn1c(SCC(=O)N(C)C)nc2ccccc2c1=O	Pf growth 96h inconclusive
CC[C@]1(c2ccccc2)NC(=O)NC1=O	none (no result: Pf growth 48h, NS1 inh, SARS PLpro yeast, Pf growth 96h)
Cc1ccc(S(=O)(=O)NNC(=S)NCC2CCCO2)cc1 (centres undefined)	none
O=C(O)CC1NC(=O)N(c2ccccc2)C1=O (centres undefined)	Pf growth 96h 2.62µM
Cn1ncc2c(Nc3cc(Cl)cc(Cl)c3)ncnc21	none
COCCCN1C(=O)CC(C(=O)OC)=C1C	none (no result: NS1 inh)
CN(Cc1ccccc1)C(=O)c1nc2ccccn2c1CN1CCCC1c1nccs1 (centres undefined)	Pf growth 48h 6.6µM, Pf growth 96h inconclusive
Cc1c(C)c2c(OCC(=O)NCC(C)C)cc3c(c2oc1=O)CCC(C)(C)O3	Pf growth 48h 8.3µM, Pf growth 96h inconclusive
O=C(OCC(=O)N1CCCC1)c1cc(Cl)ccc1Cl	none
O=C(CN1C(=O)c2ccccc2C1=O)Nc1ccc(-c2nc3ccccc3o2)cc1	none
Cc1cc(N)n2nc(C)c(-c3ccccc3)c2n1	Pf growth 48h inconclusive, CHX counter 13
CCCSc1nnc(Sc2nnnn2-c2ccccc2)s1	Pf growth 48h 13µM (no result: Pf growth 96h)
CC1=NN(/C(=N\c2nnc(C)s2)Nc2ccc(C)cc2)[C@H](c2ccc(C)cc2)S1	Pf growth 48h 10µM, SARS PLpro yeast inconclusive, Pf growth 96h inconclusive
CC(=O)Nc1ccccc1OCC(=O)NCCc1ccc(Cl)cc1Cl	none
COc1ccc(CCNC(=S)N2CCN(S(=O)(=O)c3ccccc3F)CC2)cc1	Pf growth 48h 13µM, Pf growth 96h inconclusive
